In PubChem BioAssay (NCATS):
Records with an inconclusive call do not appear. Active and inactive are the calls of the source. Unless noted, calls follow the shape of the dose curve; as a rule, active = well fitted curve in the direction sought with a large enough effect; inconclusive = small, poorly fitted or top-dose-only effect, or another doubt; inactive = no such curve, though single readings can be large; an effect the other way counts as inactive or inconclusive.

Columns and labels:
[1] = Quantitative High-Throughput drug screen in 47 multiple myeloma cell lines against the NCATS MIPE library collection: OPM2_DSMZ cell viability assay (AID 1919872); also: nearly all actives have a fitted effect of over 30% in size
Summary of the method: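 CellTiter-Glo ATP luminescence gave viability after 48 h compound treatment at 37C of 500 multiple myeloma cells per well. Normalisation used DMSO-only wells as 100% and media-only wells as 0% viability; primary qHTS of approved and investigational drugs.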

[2] = Quantitative High-Throughput drug screen in 47 multiple myeloma cell lines against the NCATS MIPE library collection: KMS11_JCRBsus cell viability assay (AID 1919873); also: nearly all actives have a fitted effect of over 50% in size
Summary of the method: (§1)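 qHTS format: cells plated (500/well), pin-dosed with MIPE 4.0 compounds, kept 48 h at 37 °C. Readout was CellTiter-Glo luminescence, median RLU.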

[3] = Quantitative High-Throughput drug screen in 47 multiple myeloma cell lines against the NCATS MIPE library collection: KMS28BM_JCRB cell viability assay (AID 1919874); also: nearly all actives have a fitted effect of over 35% in size; also: potency is read from the fitted curve at half-maximal effect
Summary of the method: as §1

[4] = qHTS drug screen for cell cycle checkpoint inhibitors in PARPi-resistant BRCA-mutant ovarian cancer cell lines. (AID 1963452; calls by dose curve); conditions: PEO1/OlaR viability, CellTiter-Glo luminescence, 96 h, stronger effect = lower value
Summary of the method: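 PEO1, PEO4 and PEO1/OlaR ovarian cancer cells, 600 per well, exposed 96 h at 37C to a dilution series. Viability read by CellTiter-Glo luminescence, normalized to DMSO and empty wells; activity summarized as Z-AUC.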

[5] = qHTS for identification of novel therapeutic agents for treatment of microphthalmiaassociated transcription factor (MiT) renal cell carcinoma (RCC) (AID 1963991); conditions: CellTiter-Glo, 48 h, stronger effect = lower value
Summary of the method: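 Three TFE3-fusion RCC lines (UOK109, UOK124, UOK145), 500 cells/well in complete medium, were treated with MIPE 4.0 compounds for 48 hours at 37 C. Viability was by CellTiter-Glo luminescence, normalized to DMSO (100%) and empty wells (0%); curves fitted over 11 concentrations.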

[6] = qHTS profiling for inhibitors of Plasmodium falciparum proliferation (AID 504749);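 also: 0% = DMSO vehicle and full inhibition = artemisinin control; nearly all actives have a fitted effect of over 60% in size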; conditions: P. falciparum in erythrocytes, SYBR Green DNA, 72 h, at 28.7 µM (top of the series)
Summary of the method: (§2)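 Quantitative HTS: compounds pinned into medium, infected erythrocytes added (0.3% parasitemia, 2.5% hematocrit), 72 h culture at 37 C under 5% CO2. Saponin/Triton lysis with SYBR Green I, overnight RT, then fluorescence read.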

3D7 = assay: as above; conditions: P. falciparum in erythrocytes, SYBR Green DNA, 72 h; series mostly up to 28.7 µM
Summary of the method: as §2

7G8 = assay: as above; conditions: P. falciparum in erythrocytes, SYBR Green DNA, 72 h; series mostly up to 28.7 µM
Summary of the method: as §2

AA1029 = assay: as above; conditions: P. falciparum in erythrocytes, SYBR Green DNA, 72 h; series mostly up to 28.7 µM
Summary of the method: as §2

AS120 = assay: as above; conditions: P. falciparum in erythrocytes, SYBR Green DNA, 72 h; series mostly up to 28.7 µM
Summary of the method: as §2

[7] = target: Cytochrome P450 3A4 (Homo sapiens) (UniProt P08684); assay: qHTS for inhibitors of CYP3A4 against the NCATS DSHEA and TCM libraries (AID 1919971); conditions: recombinant CYP3A4 enzyme activity, luminescence qHTS; also: potency is read from the fitted curve at half-maximal effect
Summary of the method: (§3)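 Each CYP isoform and its pro-luciferin substrate, at isoform-specific final concentrations, were preincubated 15 min at RT with substances. NADPH regeneration solution (1x) started a 30-45 min reaction, and P450-Glo luminescence was read.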

[8] = target: Cytochrome P450 2D6 (Homo sapiens) (UniProt P10635); assay: qHTS for inhibitors of CYP2D6 against the NCATS DSHEA and TCM libraries (AID 1919972); conditions: CYP2D6 enzymatic inhibition, luminescence qHTS; also: potency is read from the fitted curve at half-maximal effect
Summary of the method: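 CYP2D6 enzyme with pro-luciferin substrate in manufacturer buffer (typically 100 mM KPO4), preincubated 15 min RT with substances (most at 19.5 nM upward); NADPH regeneration system (1x) started 30–45 min RT reaction; P450-Glo luminescence read after 30 min; quinidine as intraplate control.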

[9] = target: Cytochrome P450 2C9 (Homo sapiens) (UniProt P11712); assay: qHTS for inhibitors of CYP2C9 against the NCATS DSHEA and TCM libraries (AID 1919973); conditions: recombinant CYP2C9 enzyme activity, luminescence; also: potency is read from the fitted curve at half-maximal effect
Summary of the method: as §3

[10] = target: Cytochrome P450 2C19 (Homo sapiens) (UniProt P33261); assay: qHTS for inhibitors of CYP2C19 against the NCATS DSHEA and TCM libraries (AID 1919974); conditions: CYP2C19 enzyme inhibition, luminescence qHTS;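 also: luminescence from luciferin released by CYP2C19 oxidation of a pro-luciferin substrate; potency is read from the fitted curve at half-maximal effect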
Summary of the method: as §3

[11] = KB-3-1 P-gp reporter qHTS against the NCATS DSHEA and TCM libraries (AID 1919975); also: 0% is about no effect
Summary of the method: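 Parental KB-3-1 cells, 500 cells/well, in DMEM with 10% FBS, exposed 72 h at 37 C to compounds in concentration-response. Viability read by CellTiter-Glo luminescence after 30 min at room temperature.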

[12] = target: Cytochrome P450 1A2 (Homo sapiens) (UniProt P05177); assay: qHTS for inhibitors of CYPIA2 against the NCATS DSHEA and TCM libraries (AID 1919976); conditions: recombinant CYP1A2 enzyme activity, luminescence; also: potency is read from the fitted curve at half-maximal effect
Summary of the method: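 Reaction started with 1x NADPH regeneration solution and run 30-45 min, room temperature, protected from light, after compounds sat 15 min with CYP1A2 and pro-luciferin substrate. P450-Glo detection gave luminescence; furafylline served as control.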

[13] = Dual reporter qHTS for agonist of Pregnane X Receptor (hPXR) against the NCATS DSHEA and TCM libraries: Fluorescence readout (AID 1920058); also: 0% is about no effect
Summary of the method: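 Viability readout (CellTiter-Fluor, 405/540 nm, 1 h) from agonist-mode PXR dual reporter in hPXR-Luc HepG2 cells. Substances ~24 h, 37 °C, 5% CO2; rifampicin reference, tetraoctyl ammonium bromide cytotoxic control.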

[14] = target: Nuclear receptor subfamily 1 group I member 2 (Homo sapiens) (UniProt O75469); assay: Dual reporter qHTS for agonist of Pregnane X Receptor (hPXR) against the NCATS DSHEA and TCM libraries: Luminescence readout (AID 1920059); also: 0% is about no effect
Summary of the method: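 hPXR-LucHepG2 cells in phenol red-free DMEM with 5% charcoal-stripped FBS, 2000 cells/well, attached 5 h, then exposed 24 h at 37C to compounds; rifampicin as positive agonist control (2.8 nM–92 uM). Luciferase luminescence read.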

[15] = target: Nuclear receptor subfamily 1 group I member 2 (Homo sapiens) (UniProt O75469); assay: Dual reporter qHTS for antagonist of Pregnane X Receptor (hPXR) against the NCATS DSHEA and TCM libraries: Luminescence Readout (AID 1920060);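 also: HepG2 cells carrying hPXR luciferase reporter stimulated with rifampicin at 2 µM; 0% is about no effect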
Summary of the method: (§4)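 hPXR-Luc HepG2 cells exposed 24 h at 37 C to compounds with 2 uM rifampicin in antagonist mode; luciferase luminescence measured by ONE-Glo, with CellTiter-Fluor viability read beforehand.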

[16] = Dual reporter qHTS for antagonist of Pregnane X Receptor (hPXR) against the NCATS DSHEA and TCM libraries: Fluorescence Readout (AID 1920061); also: 0% is about no effect
Summary of the method: as §4

[17] = measured here: PEO1 parental Z-AUC
[18] = TFE3-RCC UOK109 viability, measured here: UOK109 Z-AUC
[19] = TFE3-RCC viability, measured here: UOK124 Z-AUC
[20] = TFE3-RCC viability, measured here: UOK145 Z-AUC

Nuclear receptor subfamily 1 group I member 2 (Homo sapiens), sequence (O75469 whole entry, looked up): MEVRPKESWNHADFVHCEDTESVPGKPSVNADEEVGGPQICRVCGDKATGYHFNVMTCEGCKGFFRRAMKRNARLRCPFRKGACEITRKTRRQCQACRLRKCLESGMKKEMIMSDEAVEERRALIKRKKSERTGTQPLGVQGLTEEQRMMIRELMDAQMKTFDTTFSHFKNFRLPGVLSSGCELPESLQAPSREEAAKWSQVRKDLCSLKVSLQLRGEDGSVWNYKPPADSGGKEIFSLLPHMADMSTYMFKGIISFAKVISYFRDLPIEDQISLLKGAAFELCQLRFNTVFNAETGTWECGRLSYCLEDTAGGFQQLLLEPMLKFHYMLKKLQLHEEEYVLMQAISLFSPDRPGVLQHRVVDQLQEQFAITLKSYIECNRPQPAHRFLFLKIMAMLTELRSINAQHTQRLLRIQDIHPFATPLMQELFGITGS
Cytochrome P450 1A2 (Homo sapiens), sequence (P05177 whole entry, looked up): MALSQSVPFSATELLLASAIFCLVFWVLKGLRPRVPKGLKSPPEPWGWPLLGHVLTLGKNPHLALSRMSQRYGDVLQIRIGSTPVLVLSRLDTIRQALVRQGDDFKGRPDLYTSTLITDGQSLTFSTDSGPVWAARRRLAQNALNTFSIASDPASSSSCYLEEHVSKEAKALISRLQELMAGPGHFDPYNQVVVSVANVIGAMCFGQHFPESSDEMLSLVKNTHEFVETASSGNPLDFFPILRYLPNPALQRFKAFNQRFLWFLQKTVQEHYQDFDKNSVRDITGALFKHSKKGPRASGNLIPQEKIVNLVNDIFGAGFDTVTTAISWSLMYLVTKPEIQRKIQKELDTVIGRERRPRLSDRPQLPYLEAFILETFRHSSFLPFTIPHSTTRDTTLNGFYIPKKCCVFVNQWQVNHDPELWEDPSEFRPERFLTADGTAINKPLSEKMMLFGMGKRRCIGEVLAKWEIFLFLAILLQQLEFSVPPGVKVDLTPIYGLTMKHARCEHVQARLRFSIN
Cytochrome P450 2C19 (Homo sapiens), sequence (P33261 whole entry, looked up): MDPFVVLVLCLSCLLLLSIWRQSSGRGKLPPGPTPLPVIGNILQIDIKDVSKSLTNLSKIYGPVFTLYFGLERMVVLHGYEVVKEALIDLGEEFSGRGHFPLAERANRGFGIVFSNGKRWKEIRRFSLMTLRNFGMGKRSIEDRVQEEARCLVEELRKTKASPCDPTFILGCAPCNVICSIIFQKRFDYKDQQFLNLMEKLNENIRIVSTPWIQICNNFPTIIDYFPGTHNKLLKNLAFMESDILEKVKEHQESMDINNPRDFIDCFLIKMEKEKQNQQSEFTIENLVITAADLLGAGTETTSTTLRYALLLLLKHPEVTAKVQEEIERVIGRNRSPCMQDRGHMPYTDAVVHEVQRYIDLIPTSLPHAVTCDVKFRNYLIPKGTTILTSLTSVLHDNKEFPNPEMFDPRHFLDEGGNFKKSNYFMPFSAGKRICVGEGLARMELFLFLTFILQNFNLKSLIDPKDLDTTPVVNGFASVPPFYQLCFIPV
Cytochrome P450 2C9 (Homo sapiens), sequence (P11712 whole entry, looked up): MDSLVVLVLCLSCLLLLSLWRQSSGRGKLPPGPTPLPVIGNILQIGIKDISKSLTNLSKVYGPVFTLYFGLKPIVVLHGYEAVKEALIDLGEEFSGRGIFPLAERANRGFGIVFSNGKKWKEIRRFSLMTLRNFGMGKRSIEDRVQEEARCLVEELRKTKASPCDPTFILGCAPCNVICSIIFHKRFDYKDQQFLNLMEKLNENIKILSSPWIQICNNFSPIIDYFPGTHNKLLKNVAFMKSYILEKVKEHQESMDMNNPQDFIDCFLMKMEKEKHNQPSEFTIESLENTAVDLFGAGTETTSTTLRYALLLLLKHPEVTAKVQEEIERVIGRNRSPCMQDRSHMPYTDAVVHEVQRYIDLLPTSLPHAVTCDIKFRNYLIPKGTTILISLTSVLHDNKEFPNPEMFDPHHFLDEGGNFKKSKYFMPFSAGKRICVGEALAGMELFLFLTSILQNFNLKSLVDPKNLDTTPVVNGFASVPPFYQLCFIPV
Cytochrome P450 2D6 (Homo sapiens), sequence (P10635 whole entry, looked up): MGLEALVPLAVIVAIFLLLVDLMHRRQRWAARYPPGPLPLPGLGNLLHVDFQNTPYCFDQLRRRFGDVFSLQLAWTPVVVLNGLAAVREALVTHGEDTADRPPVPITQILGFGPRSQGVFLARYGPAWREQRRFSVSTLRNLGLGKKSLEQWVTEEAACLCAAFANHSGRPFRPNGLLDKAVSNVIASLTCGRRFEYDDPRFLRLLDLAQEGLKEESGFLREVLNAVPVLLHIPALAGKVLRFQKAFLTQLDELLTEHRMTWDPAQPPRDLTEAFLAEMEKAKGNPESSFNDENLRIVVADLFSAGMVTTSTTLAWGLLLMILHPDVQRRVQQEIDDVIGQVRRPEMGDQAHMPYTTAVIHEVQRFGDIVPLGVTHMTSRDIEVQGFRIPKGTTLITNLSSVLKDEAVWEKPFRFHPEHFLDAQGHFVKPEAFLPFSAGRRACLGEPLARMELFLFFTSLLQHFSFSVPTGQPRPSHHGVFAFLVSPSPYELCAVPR
Cytochrome P450 3A4 (Homo sapiens), sequence (P08684 whole entry, looked up, canonical isoform): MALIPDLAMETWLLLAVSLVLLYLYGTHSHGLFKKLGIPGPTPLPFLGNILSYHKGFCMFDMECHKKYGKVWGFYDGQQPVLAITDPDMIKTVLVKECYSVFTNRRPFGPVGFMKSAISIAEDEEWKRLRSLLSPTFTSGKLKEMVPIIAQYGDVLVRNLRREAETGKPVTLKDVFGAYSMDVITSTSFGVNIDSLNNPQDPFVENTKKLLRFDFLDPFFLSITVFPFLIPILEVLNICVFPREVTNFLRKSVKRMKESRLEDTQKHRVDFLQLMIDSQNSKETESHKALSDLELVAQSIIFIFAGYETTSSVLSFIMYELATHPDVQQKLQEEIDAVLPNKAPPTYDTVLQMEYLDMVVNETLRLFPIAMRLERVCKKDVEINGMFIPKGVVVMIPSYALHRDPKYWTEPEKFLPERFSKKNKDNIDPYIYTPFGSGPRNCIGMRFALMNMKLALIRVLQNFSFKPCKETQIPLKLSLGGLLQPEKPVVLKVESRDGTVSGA

CC1Cc2ccccc2N1NC(=O)c1ccc(Cl)c(S(N)(=O)=O)c1 (stereo not given)
Potency [1]: inactive
Potency [2]: inactive
Potency [3]: 1.05 µM (active)
Z-AUC [4]: -0.461 (inactive)
Z-AUC [4, 17]: -0.0256
Z-AUC ([4]; measured here: PEO4 Z-AUC): 0.0474
z-score [5, 18]: 0.928
z-score [5, 19]: 0.508
z-score [5, 20]: 0.493

CC(C)Oc1ccc2c(=O)c(-c3ccccc3)coc2c1
Potency [1]: inactive
Potency [2]: inactive
Potency [3]: inactive
Z-AUC [4]: 0.208 (inactive)
Z-AUC [4, 17]: -0.757
Z-AUC ([4]; measured here: PEO4 Z-AUC): -0.189
z-score [5, 18]: 0.973
z-score [5, 19]: 0.495
z-score [5, 20]: -0.312

Nc1ccc(S(N)(=O)=O)cc1
Potency [1]: inactive
Potency [2]: inactive
Potency [3]: inactive
Z-AUC [4]: 0.067 (inactive)
Z-AUC [4, 17]: 0.495
Z-AUC ([4]; measured here: PEO4 Z-AUC): 0.56
z-score [5, 18]: 1.06
z-score [5, 19]: 0.709
z-score [5, 20]: 1.29
activity, negative = inhibition ([6]; parasite line A): 13.4% (inactive)
activity, negative = inhibition ([6]; parasite line B): 14.6% (inactive)
Potency (3D7): inactive
Potency (7G8): inactive
Potency (AA1029): inactive
Potency (AS120): inactive

Cc1cc(O)c2c(c1)C(=O)c1cc(O)cc(O)c1C2=O
Potency [1]: inactive
Potency [2]: inactive
Potency [3]: inactive
Potency [7]: 10 µM (active)
Potency [8]: 22.4 µM (active)
Potency [9]: 8.91 µM (active)
Potency [10]: 22.4 µM (active)
outcome [11]: inactive
Potency [12]: 8.91 µM (active)
outcome [13]: inactive
outcome [14]: inactive
outcome [15]: inactive
outcome [16]: inactive
Z-AUC [4]: 0.333 (inactive)
Z-AUC [4, 17]: 0.799
Z-AUC ([4]; measured here: PEO4 Z-AUC): 0.55

CN(C)CCCC1(c2ccc(F)cc2)OCc2cc(C#N)ccc21 (stereo not given)
Potency [1]: inactive

O=c1c(O)c(-c2ccc(O)cc2O)oc2cc(O)cc(O)c12
Potency [1]: inactive
Potency [2]: inactive
Potency [3]: inactive
Z-AUC [4]: 1.32 (inactive)
Z-AUC [4, 17]: 1.13
Z-AUC ([4]; measured here: PEO4 Z-AUC): 1.21

Cc1nc(-c2ccc(OCC(C)C)c(C#N)c2)sc1C(=O)O
Potency [1]: inactive
Potency [2]: inactive
Potency [3]: inactive
Z-AUC [4]: 0.79 (inactive)
Z-AUC [4, 17]: 0.0163
Z-AUC ([4]; measured here: PEO4 Z-AUC): 0.327
z-score [5, 18]: 1.16
z-score [5, 19]: 0.952
z-score [5, 20]: 0.581

O=C(O)c1cc(=O)c2c(OCC(O)COc3cccc4oc(C(=O)O)cc(=O)c34)cccc2o1
Potency [1]: inactive
Potency [2]: inactive
Potency [3]: inactive
Z-AUC [4]: 1.18 (inactive)
Z-AUC [4, 17]: 1.06
Z-AUC ([4]; measured here: PEO4 Z-AUC): 1
z-score [5, 18]: 0.209
z-score [5, 19]: 0.177
z-score [5, 20]: -0.326
activity, negative = inhibition ([6]; parasite line A): 8.12% (inactive)
activity, negative = inhibition ([6]; parasite line B): 15.8% (inactive)
Potency (3D7): inactive
Potency (7G8): inactive
Potency (AA1029): inactive
Potency (AS120): inactive
